Assay outcomes (PubChem)
Many of the other results were omitted from the sample, so hits are more common in it than they were.
MARV entry inh: qHTS for inhibitors of binding or entry into cells for Marburg Virus | Marburg virus pseudotyped entry inhibition, cell reporter | Potency, µM (series often up to 37.8 µM), without a hit: at the highest dose activity change, negative = inhibition, most hits filed as inhibitors | hit rate 1.8% among 300,000; calls by dose curve; tested in HEK293 cells; also: potency is read from the fitted curve at half-maximal effect; % is scaled to controls: 0 for no effect and ±100 for the full control effect
CHX counter: Cycloheximide Counterscreen for Small Molecule Inhibitors of Shiga Toxin | cell reporter, cycloheximide protein synthesis inhibition counterscreen | max response, % | AID 2314, 2010 | hit rate 12% among 300,000; in the data active = max response mostly above about 13%, no sharp cut-off; inactive = mostly below about 14%; also: read at 38.3 µM for the half of the compounds with a filed dose; 0% is about no effect
AMA1-RON2 inh: qHTS for Inhibitors of AMA1-RON; Towards Development of Antimalarial Drug Lead: Primary Screen; AlphaScreen AMA1-biotinylated RON2 peptide binding; hit rate 0.2% among 360,000; AID 720542, 2013; Plasmodium falciparum AMA1 (3D7) - RON2 peptide interaction; Potency, µM (highest dose often 58.2 µM), inactives show top-dose activity change, negative = inhibition, actives largely listed as inhibitors; active = well fitted inhibition curve with a large enough effect; inconclusive = small, poorly fitted or top-dose-only effect; inactive = no such curve, though single readings can be large or run the other way;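 also: potency is read from the fitted curve at half-maximal effect; 0% = vehicle wells and -100% = peptide control; nearly all actives have a fitted effect of over 45% in size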
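AMA1 (3D7) with his tag at 25 nM final met compounds first, then biotinylated RON2 peptide at 25 nM; detection used donor plus acceptor beads, 10 µg/mL apiece, read by AlphaScreen after 30 min at room temperature.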
Lassa entry inh: qHTS for Inhibitors of binding or entry into cells for Lassa Virus; Lassa virus pseudotype entry inhibition, cell reporter; Potency, µM (highest dose often 37.9 µM), without a hit: at the highest dose activity change, negative = inhibition, usual class: inhibitors; hit rate 1.2% among 300,000; calls by dose curve; tested in HEK293 cells; also: potency is read from the fitted curve at half-maximal effect; % is scaled to controls: 0 for no effect and ±100 for the full control effect; nearly all actives have a fitted effect of over 50% in size
Shiga inhibitor: A qHTS for Small Molecule Inhibitors of Shiga Toxin | AID 2315, 2010 | inhibition, % at 38.7 µM | hit rate 9.2% among 290,000 | Vero cells, Shiga toxin protein synthesis inhibition reporter; in the data active = inhibition mostly above about 28%, no sharp cut-off; inactive = mostly below about 43%; also: 0% is about no effect
An asterisk follows results filed as active; [ ] = another dose, or the depositor's remark.

Screening O=C(O)c1ccc(N/N=C/c2cccc(C(F)(F)F)c2)cc1 returned CHX counter 55.3*, AMA1-RON2 inh -0.3% and Shiga inhibitor 84.5*.
`O=C(Nc1ccc(F)cc1)c1cc(Cl)sc1Cl` gave MARV entry inh -0.2%[46.1 µM], CHX counter 29.2*, AMA1-RON2 inh -8.9%, Lassa entry inh -11.4% and Shiga inhibitor 77.4*.
Screening CCOC(=O)N1CCN(C(=O)C[C@@H]2C[C@@]3(C(=O)OC)CCCCC=C3N(Cc3ccccc3)C2=O)CC1 returned AMA1-RON2 inh 1.2%.
`COc1ccccc1Nc1nc(C)c(C(=O)Nc2ccccc2)s1` gave MARV entry inh inconclusive, CHX counter 17.1, AMA1-RON2 inh -21.0%, Lassa entry inh inconclusive and Shiga inhibitor 55.9.
CC1(C)NC(=O)N(CC(=O)OCc2cc(=O)n3cc(Br)ccc3n2)C1=O was read as MARV entry inh inconclusive, CHX counter 3.2, AMA1-RON2 inh -12.5%, Lassa entry inh inconclusive and Shiga inhibitor -7.3.
Screening CC#CCN(Cc1ccco1)C(=O)C1CCC(=O)N(CCc2cccc(F)c2)C1 (stereo not given) returned AMA1-RON2 inh -5.4%.
Cc1nc(-c2cccc(NC(=O)c3cccs3)c2)cs1 was read as MARV entry inh 12.9%[46.1 µM], CHX counter 16.5*, AMA1-RON2 inh 25.3%, Lassa entry inh 3.7% and Shiga inhibitor 32.7.
For CCCC[C@H](NC(C)=O)C(=O)N[C@@H](CCC(=O)O)C(=O)N[C@@H](Cc1cnc[nH]1)C(=O)N[C@H](Cc1ccccc1)C(=O)N[C@@H](CCCN=C(N)N)C(=O)N[C@H](Cc1c[nH]c2ccccc12)C(=O)NCC(N)=O the results were CHX counter -7.5 and Shiga inhibitor -6.5.
C=CCn1c(SCC(=O)NC23CC4CC(CC(C4)C2)C3)nc2cc(C(=O)O)ccc2c1=O was read as MARV entry inh -18.9%, CHX counter 4.6, AMA1-RON2 inh 19.7%, Lassa entry inh -11.4% and Shiga inhibitor -1.0.
`COc1ccc(/C=C(\C#N)C(=O)N2COCC2(C)C)cc1` gave CHX counter 9.1, AMA1-RON2 inh -8.5% and Shiga inhibitor 18.6.
`CCOCCCNC(=O)CN1CCN(Cc2ccc(Cl)cc2)C1=O` gave MARV entry inh 2.5%, CHX counter -2.0, AMA1-RON2 inh 11.5%, Lassa entry inh inconclusive and Shiga inhibitor -3.6.
For COc1ccc(/C=C2/CCc3ccccc3C2=O)cc1OC the results were MARV entry inh -21.7%, CHX counter 74.0*, AMA1-RON2 inh -22.1%, Lassa entry inh inconclusive and Shiga inhibitor 73.9*.
O=C(NNC(=O)C1CCCCC1)c1ccco1 was read as MARV entry inh 6.1%[46.1 µM], CHX counter 5.6, AMA1-RON2 inh -3.4%, Lassa entry inh 1.1%[46.1 µM] and Shiga inhibitor 6.1.
`CCOC(=O)c1cc(S(=O)(=O)N2CCN(c3ccccc3OC)CC2)[nH]n1` gave Lassa entry inh 1.0%[46.1 µM].
CCn1nc(C)c(CN2CCCC(C(=O)c3cccc(OC(C)C)c3)C2)c1C (stereo not given) was read as CHX counter -1.5, AMA1-RON2 inh -5.5% and Shiga inhibitor -23.6.
`CCC(=O)NC1=C(Nc2ccc(N)cc2)C(=O)c2ccccc2C1=O` gave MARV entry inh inconclusive, CHX counter 27.4*, AMA1-RON2 inh -19.0%, Lassa entry inh -28.9% and Shiga inhibitor 96.4*.
For O=c1c2oc3ccccc3c2n(Cc2ccc(Cl)cc2)c(=O)n1Cc1ccccc1 the results were Lassa entry inh -4.2%[46.1 µM].
For COc1ccccc1-c1cc(C(=O)N2CCOCC2)no1 the results were MARV entry inh inconclusive, CHX counter 29.3*, AMA1-RON2 inh -1.3%, Lassa entry inh 6.7%[46.1 µM] and Shiga inhibitor 89.5*.
For C=CCn1c(C)cc(C(=O)COC(=O)/C=C/c2ccc(OC)cc2)c1C the results were MARV entry inh 21.7%, CHX counter 9.5, AMA1-RON2 inh -6.9%, Lassa entry inh -24.2% and Shiga inhibitor -4.1.
`CCOC(=O)c1c(C)[nH]c(C(=O)CSc2ccc(Cl)cc2)c1C` gave MARV entry inh -22.0%, CHX counter 22.1*, AMA1-RON2 inh 2.9%, Lassa entry inh -21.9% and Shiga inhibitor 88.7*.
Cc1noc(C)c1C(=O)N1CCC1(C)C(=O)NS(=O)(=O)c1cccc(OC(F)F)c1 (stereo not given) was read as AMA1-RON2 inh 0.1%.
Screening Cc1nn(C)cc1CNC(=O)Nc1cccc(Cl)c1 returned MARV entry inh 12.9%, CHX counter 67.1*, AMA1-RON2 inh 19.0%, Lassa entry inh 23.8% and Shiga inhibitor 90.0*.
For CC(=O)Nc1ccc(NC(=O)C/C(C)=N/NC(=O)C(=O)Nc2ccc(C)c(Cl)c2)cc1 the results were MARV entry inh 4.2%[46.1 µM], CHX counter -0.4, AMA1-RON2 inh 91.0%, Lassa entry inh 14.1%[46.1 µM] and Shiga inhibitor 2.2.
For CC(Oc1ccccc1)C(=O)NNC(=O)c1ccccn1 (stereo not given) the results were MARV entry inh inconclusive, CHX counter 5.2, AMA1-RON2 inh 36.2%, Lassa entry inh inconclusive and Shiga inhibitor 18.7.
`COC(=O)COc1ccc(Oc2nc(NC(C)(C)C)nc(N(C)C)n2)nn1` gave MARV entry inh 5.5%[46.1 µM] and Lassa entry inh 2.7%[46.1 µM].
`CCn1c(C)nc2cc(C(=O)NNC(=S)Nc3ccccc3Cl)ccc21` gave MARV entry inh inconclusive, CHX counter 39.7*, AMA1-RON2 inh 37.7%[2.32 µM], Lassa entry inh 3.3% and Shiga inhibitor 50.6*.
`Cc1ccc(NC(=O)c2cccc(OCc3c(C)noc3C)c2)cc1` gave MARV entry inh inconclusive, CHX counter 28.7*, AMA1-RON2 inh -14.2%, Lassa entry inh 7.4% and Shiga inhibitor 39.4.
For CCc1nc(Nc2ccc3c(c2)OCCO3)c2oc3ccccc3c2n1 the results were MARV entry inh -50.0%, CHX counter 16.7*, AMA1-RON2 inh -5.4%, Lassa entry inh -24.7% and Shiga inhibitor 5.6.
Screening CCc1ccc(/C=N/NC(=O)Cc2cccn2C)cc1 returned MARV entry inh 7.6%[46.1 µM], CHX counter 28.7*, AMA1-RON2 inh 21.2%, Lassa entry inh 5.5% and Shiga inhibitor 51.1*.
For CCOC(=O)CC(=O)NC1(Cc2ccc(O)cc2)CCCCC1 the results were CHX counter -2.6, AMA1-RON2 inh -4.9% and Shiga inhibitor -6.0.
CCN(Cc1ccncc1)C(=O)c1cc(COc2ccc(C)c(C)c2)on1 was read as MARV entry inh inconclusive, CHX counter 2.9, AMA1-RON2 inh -2.4%, Lassa entry inh -18.8%[46.1 µM] and Shiga inhibitor 16.9.
